# Compound activity deposited in PubChem BioAssay by several laboratories.
# Ins promoter up = insulin promoter activators in MIN6 cells, imaging, high-content screening, mouse beta cells | AID 1625, 2009 | 190,000 compounds, 0.3% hits | z-score at 5 µM | MIN6 insulin promoter-GFP reporter; active compounds read high;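 active = z-score above 3 at 5 µM with at least 500 cells counted in the well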
# L major viab = Leishmania major promastigote growth inhibition, primary screen | Leishmania major promastigotes, resazurin fluorescence viability | inhibition, % at 10 µM | 200,000 compounds, 9% hits; in the data active = inhibition above about 50%;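 note: promastigotes grown with compound for 44 hours at 28 °C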
# ROMK primary = ROMK potassium channel modulators, primary screen, cell-based, thallium flux, MLSMR library. Tet-inducible ROMK, thallium flux fluorescence; actives lie on both sides. ATP-sensitive inward rectifier potassium channel 1 (Homo sapiens), P48048. 130,000 compounds, 2% hits. B-score at 10 µM;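 active = signal ratio slope over the read window, or its plate-corrected B-score, at least 3 SD from the plate mean, either direction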;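 note: B-score of the F/F0 ratio slope over 7 to 12 s after thallium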
# Target sequence (P48048 whole entry, looked up): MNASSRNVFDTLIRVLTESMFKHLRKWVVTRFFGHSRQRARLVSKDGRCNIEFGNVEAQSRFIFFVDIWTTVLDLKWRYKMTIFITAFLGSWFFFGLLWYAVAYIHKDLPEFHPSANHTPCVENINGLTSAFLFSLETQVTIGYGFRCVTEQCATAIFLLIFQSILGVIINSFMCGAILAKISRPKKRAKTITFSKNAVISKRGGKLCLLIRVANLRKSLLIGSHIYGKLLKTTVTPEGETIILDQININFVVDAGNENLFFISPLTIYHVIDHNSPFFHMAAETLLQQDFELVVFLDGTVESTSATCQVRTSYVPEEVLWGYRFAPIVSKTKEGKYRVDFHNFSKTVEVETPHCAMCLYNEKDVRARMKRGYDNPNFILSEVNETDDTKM
# INS promoter inh = inhibitors of insulin promoter-driven GFP, primary screen, imaging, TRM-6 cells (human fetal islet line), eGFP reporter, cell count | reporter expression induced with tamoxifen | inhibition, % at 2 µM | 130,000 compounds, 0.9% hits | AID 1273, 2008;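 active = inhibition above the mean plus 3 SD, with well images judged a real hit on visual review, cut at about 60% in these data, passing the limit was not always enough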
# WT yeast gro inh = growth inhibition of WT strain, primary screen, mitochondrial fusion inhibitor project, WT and mutant strains, chemical genetic | mitochondrial fusion phenotypic screen | 190,000 compounds, 2.1% hits | inhibition, % at 10 µM; in the data active = inhibition above about 58%; tested in S. cerevisiae
# KCC2 mod = KCC2 cotransporter modulators, thallium flux, primary screen, cell-based, HEK293 KCC2, FluoZin-2 fluorescence, MLSMR; KCC2 cells, thallium flux FluoZin-2 fluorescence; B-score of Tl+ flux slope (higher = more flux/activation; lower = inhibition) at 10 µM; 190,000 compounds, 2.2% hits;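 active = thallium flux slope and its plate-corrected score both differing from the plate sample mean at a set confidence after two filtering rounds, in either direction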;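 note: slope of fluorescence scaled to starting intensity during 10 to 20 s after thallium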
# * marks the source's active call; other numbers are inactive results; · = not tested or not shown. Most compounds without a hit are left out; they make up all but 12% or so of the library.
SMILES,Ins promoter up,L major viab,ROMK primary,INS promoter inh,WT yeast gro inh,KCC2 mod
Cc1cc2nc(C)n(CCCNC(=O)Nc3ccc(F)cc3)c2cc1C,-0.18,91*,-0.8,-20,0,-0.018
COc1n[nH]c(C(=O)Nc2cc(Cl)ccc2Cl)c1[N+](=O)[O-],0.35,89*,-1,·,33,1.2
On1c2c(c3c4nonc4ccc31)CCCC2,·,-7,-2.7,14,74*,-1.1
CCn1c2ccccc2c2cc(C3C(C#N)=C(N)Oc4n[nH]c(COC)c43)ccc21 (stereo not drawn),0.31,89*,·,-294,9,-0.017
O=C(CSc1nc2ccccc2c(=O)n1-c1ccc(F)cc1)Nc1ccc(N2CCOCC2)cc1,-0.41,7,·,·,-9,0.035
Cc1ccc2c(c1)N(C(=O)CCC(=O)O)CCO2,1.2,-3,0.7,22,-2,0.27
Cc1ccc(S(=O)(=O)c2ccc(Cl)cc2)cc1S(=O)(=O)NC(C)C(=O)O (stereo not drawn),-0.04,52*,0.87,12,-6,-0.46
Cc1cccc(C)c1NC(=O)COC(=O)c1c2c(nc3ccccc13)/C(=C\c1ccc3c(c1)OCO3)CCC2,-0.51,83*,-0.35,18,-2,0.036
Cc1cc2n(n1)C(c1cn(-c3ccccc3)nc1C)Nc1c(C)cccc1-2 (stereo not drawn),·,29,-0.6,69,14,0.73
COc1ccc(/C=C/C(=O)c2ccccc2)cc1Cn1nnc2ccccc21,2.1,100*,-0.81,·,24,-0.81
COc1ccc2cc(C(c3nnnn3CCc3ccccc3)N3CCCC(C)C3)c(=O)[nH]c2c1 (stereo not drawn),-1.3,48,-1.7,·,34,-0.82
COc1ccc(CC(=O)NNC(=O)c2nn(Cc3ccccc3)c(=O)c3ccccc23)cc1OC,0.09,·,·,·,·,0.6
O=C(Nc1ncccc1Cl)c1cccc(F)c1,-1.8,-7,1.2,49,-9,0.25
O=C(Nc1ccc(Cl)c(Cl)c1)Nc1ccc(Br)cc1F,0.03,0,-0.064,9,81*,1.4
Cc1ccc(C(=O)N2CCN(c3ccc(NC(=S)NC(=O)c4cccs4)cc3)CC2)cc1,·,35,·,-53,35,1.9
Cc1ccc(/C=C2\SC(=S)N(C3CCS(=O)(=O)C3)C2=O)cc1 (stereo not drawn),0.55,42,·,21,1,0.52
Cc1scc(C(=O)N/N=C/c2ccc(OCC(C)C)cc2)c1C,·,88*,-0.55,·,39,-1.8
CSc1ccc(CN2CCN(C3CCCC3)C(CCO)C2)cc1 (stereo not drawn),-0.02,62*,-0.83,·,-1,·
Cc1nc(SCC(=O)OCc2ccccc2)c2c(=O)n(C)c(=O)n(C)c2n1,0.86,-5,·,·,-7,-2.2
CCn1c(-c2ccco2)n[nH]c1=S,0.55,-8,0.62,47,-3,0.043
CCOC(=O)c1[nH]c2cc(OC)c(OC)cc2c1NC(=O)CN1CCN(c2ccc(OC)cc2)C(C)C1 (stereo not drawn),-0.2,50,·,67*,5,·
CCN1CCN(c2cc(C)c3cc(NC(=S)N4CCN(c5ccc(F)cc5)CC4)ccc3n2)CC1,-0.36,38,0.24,·,28,0.53
COc1ccc(C(=O)OC(COc2ccccc2)Cn2ccnc2)cc1 (stereo not drawn),-0.98,100*,-2.3,-29,-7,0.34
CC(C)CC(=O)NC(NC(=S)Nc1ccccc1)C(Cl)(Cl)Cl (stereo not drawn),-0.49,19,-0.91,33,10,0.036
O=C(c1ccc(S(=O)(=O)Cc2ccccc2F)c([N+](=O)[O-])c1)N1CCCC1,-0.37,2,0.049,0,-8,1.1
SMILES,Ins promoter up,L major viab,ROMK primary,INS promoter inh,WT yeast gro inh,KCC2 mod
Clc1ccc(Cl)c(OCCN2CCOCC2)c1,0.31,22,-0.034,-200,-16,0.41
Cc1ccccc1Cn1ccc(NC(=O)c2nn(C)cc2[N+](=O)[O-])n1,·,-6,-0.047,85*,21,0.84
Cc1ccc(NC(=O)CSC2=Nc3ccccc3C3CC=NN23)c(C)c1 (stereo not drawn),0.66,15,-2.7,32,-8,-1.2
O=C(/C=C/c1ccc(Br)cc1)c1ccc(NC2=NCCCS2)cc1,0.11,100*,-0.014,46,81,0.56
CC1Cc2ccccc2N1CC(=O)NC(=O)NCc1ccccc1 (stereo not drawn),-0.27,63*,-0.35,·,-5,-0.8
CC(C)COP(=O)(OCC(C)C)C(Nc1ccccc1)c1ccc(F)cc1 (stereo not drawn),0.6,93*,-1,-52,22,-0.62
COc1ccc(C2Nc3ccccc3C(=O)N2c2ccc(C)cc2)cc1COc1ccccn1 (stereo not drawn),0.08,-1,·,-29,9,-0.88
CC(=O)CS(=O)(=O)c1ccc(Oc2ccc(S(=O)(=O)CC(C)=O)cc2)cc1,·,-4,·,27,-9,·
Cc1ccc(C(=O)NNC2CC(=O)N(c3ccc4c(c3)OCCO4)C2=O)cc1 (stereo not drawn),·,-7,-0.96,85*,-1,1.8
CCN(CC)C(=O)C1CCCN(c2ccc([N+](=O)[O-])cc2)C1 (stereo not drawn),0.29,-7,-0.38,·,-10,-0.61
CCC(CO)NCc1ccc(OCC(=O)Nc2cccc(C(F)(F)F)c2)c(OC)c1 (stereo not drawn),0.16,95*,-0.043,·,-2,0.34
O=C(Cn1cnc2ccccc2c1=O)NCC(=O)N1CCN(Cc2ccc3c(c2)OCO3)CC1,-0.84,-7,·,·,2,0.81
Cc1cccc(C=Nc2ccc3c4c(cccc24)CC3)c1O,0.11,4,·,·,9,1
CCN1CCN(c2ncnc3c2oc2nc(C(C)C)c4c(c23)CCC4)CC1,-1.2,·,·,·,·,·
CCn1c(-c2ccccc2)c[nH]c1=S,-0.3,-5,·,-5,-8,0.063
COc1cc(C(Nc2ccc(S(=O)(=O)NCC3CCCO3)cc2)C(=O)NC(C)(C)C)cc(OC)c1OC (stereo not drawn),-2,·,-0.14,·,·,0.44
Cc1ccc(NC(=S)N(CCCN2CCCC(C)C2)Cc2ccco2)cc1C (stereo not drawn),-1.7,96*,-0.41,·,-3,-0.8
CSc1nc2ccc(NS(=O)(=O)c3c(Cl)cccc3Cl)cc2s1,0.37,13,·,-40,67*,-2.4
COc1ccc(NC(=O)CN2CCC(n3c(C)nc4cc(F)ccc43)CC2)c(OC)c1,-0.94,8,0.3,·,10,·
CS(=O)(=O)N1CCCC(C(=O)N2CCc3ccccc3C2)C1 (stereo not drawn),-0.08,-6,·,62,1,-0.11
c1ccc(-c2ccccc2OCCN2CCOCC2)cc1,0.25,0,0.89,46,0,0.48
C=CCC1(C#N)C(SC)=NC2=C(C(=O)CC(C)(C)C2)C1c1ccc(Br)cc1 (stereo not drawn),·,21,·,·,74*,-1.8
COc1ccccc1NC(=S)N1CCN(C/C=C/c2ccccc2)CC1,0.05,67*,0.94,-194,11,-0.49
O=C(NC(=S)Nc1ccc(Cl)cn1)C12CC3CC(CC(C3)C1)C2,-1.5,1,-0.75,5,73*,1.4
CN(C)S(=O)(=O)c1cc(NC(=O)CN2CCNC(=O)C2)ccc1Cl,-0.34,60*,0.5,27,-5,1.4
O=C(CCN1CCC(c2ccccc2)C1)c1cccs1 (stereo not drawn),0.26,72*,·,35,-14,-0.5
COC(=O)C1C(=O)C2=C(CC1C)NC(C)=C(C(=O)OCc1ccc(OC)cc1)C2c1ccc(C)o1 (stereo not drawn),-0.37,3,·,-205,7,0.077
CC1CCN(S(=O)(=O)c2cccc(C(=O)NCc3ccco3)c2)CC1,-0.08,6,-0.78,-38,-2,-0.14
